# Experimental data: the supplement of paper PMC7411054
# Structures can show the parent of a compound that is named as a salt.
# How the values were obtained:
# Assay in all cases: lowest phenotypically active concentration; higher = less potent
# Conditions in all cases: treatment time: 24 h
# A549-GM130-SQSTM1 = tested on: A549-GM130-SQSTM1
# Procedure, shortened: (§1)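 Fifteen reporter lines derived from A549, HepG2 and WPMY1 cells by gene editing, carrying BFP for segmentation plus GFP and RFP/FusionRed markers, were exposed to 0.3, 1, 3 or 9 µM for 24 h in four wells each and imaged live. Live-cell features from each well were normalised to solvent control wells. A well set counted as deviating when ≥3 of 4 wells lay beyond the 95th percentile of control Euclidean distances, and as reproducible when the median replicate Pearson correlation exceeded the 95th percentile of non-replicates. Phenotypic activity was assigned only when both criteria were met.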
# WPMY1-TP53BP1-CLTA = tested on: WPMY1-TP53BP1-CLTA
# Procedure, shortened: as §1
# A549-TUBA1B-RELA = tested on: A549-TUBA1B-RELA
# Procedure, shortened: as §1
# HepG2-ACTB-RAB5A = tested on: HepG2-ACTB-RAB5A
# Procedure, shortened: as §1
# HepG2-TP53BP1-CLTA = tested on: HepG2-TP53BP1-CLTA
# Procedure, shortened: as §1
# WPMY1-CANX-COX4 = tested on: WPMY1-CANX-COX4
# Procedure, shortened: as §1
# A549-TP53BP1-CLTA = tested on: A549-TP53BP1-CLTA
# Procedure, shortened: as §1
# WPMY1-TUBA1B-RELA = tested on: WPMY1-TUBA1B-RELA
# Procedure, shortened: as §1
# A549-ACTB-RAB5A = tested on: A549-ACTB-RAB5A
# Procedure, shortened: as §1
# A549-CANX-COX4 = tested on: A549-CANX-COX4
# Procedure, shortened: as §1
smiles,measurement,setting,value
CC(C)NCC(O)COc1ccc(CC(N)=O)cc1 (centres undefined) [atenolol-()],lowest phenotypically active concentration,A549-GM130-SQSTM1,9 µM
same,lowest phenotypically active concentration,WPMY1-TP53BP1-CLTA,9 µM
CCOc1nc(NC(=O)Cc2cc(OC)ccc2OC)cc(N)c1C#N,lowest phenotypically active concentration,A549-TUBA1B-RELA,9 µM
CCCCCCCCCCCCC/C=C/[C@H](O)[C@H](N)CO [D-erythro-Sphingosine (synthetic)],lowest phenotypically active concentration,A549-GM130-SQSTM1,9 µM
C[C@@H]1CN(Cc2ccc(F)cc2)[C@@H](C)CN1C(=O)c1cc2c(C(=O)C(=O)N(C)C)cn(C)c2cc1Cl [SCIO 469 hydrochloride],lowest phenotypically active concentration,HepG2-ACTB-RAB5A,9 µM
same,lowest phenotypically active concentration,HepG2-TP53BP1-CLTA,9 µM
same,lowest phenotypically active concentration,WPMY1-CANX-COX4,3 µM
C[C@H](NC(=O)c1sccc1OCc1ccc(Cl)cc1)c1ccccc1,lowest phenotypically active concentration,A549-TP53BP1-CLTA,9 µM
same,lowest phenotypically active concentration,WPMY1-TP53BP1-CLTA,3 µM
O=C(O)COc1ccc(Br)cc1/C=C1\SC(=S)N(Cc2cccnc2)C1=O,lowest phenotypically active concentration,A549-GM130-SQSTM1,9 µM
S=c1[nH]cnc2nc[nH]c12 [mercaptopurine],lowest phenotypically active concentration,HepG2-ACTB-RAB5A,9 µM
same,lowest phenotypically active concentration,WPMY1-CANX-COX4,9 µM
same,lowest phenotypically active concentration,WPMY1-TUBA1B-RELA,9 µM
CO[C@H]1C=CO[C@@]2(C)Oc3c(C)c(O)c4c(O)c(c(/C=N/N5CCN(C)CC5)c(O)c4c3C2=O)NC(=O)C(C)=CC=C[C@H](C)[C@H](O)[C@@H](C)[C@@H](O)[C@@H](C)[C@H](OC(C)=O)[C@@H]1C [Rifampicin],lowest phenotypically active concentration,A549-GM130-SQSTM1,9 µM
CCCc1cc2c(N3CCN(C4=NCC(C)(C)S4)CC3)ncnc2s1 [MI 2 dihydrochloride],lowest phenotypically active concentration,A549-GM130-SQSTM1,9 µM
same,lowest phenotypically active concentration,HepG2-ACTB-RAB5A,9 µM
same,lowest phenotypically active concentration,HepG2-TP53BP1-CLTA,9 µM
CC(C)N(CCCNC(=O)Nc1ccc(C(C)(C)C)cc1)C[C@H]1O[C@@H](n2cc(Br)c3c(N)ncnc32)[C@H](O)[C@@H]1O,lowest phenotypically active concentration,A549-TP53BP1-CLTA,3 µM
same,lowest phenotypically active concentration,HepG2-ACTB-RAB5A,3 µM
same,lowest phenotypically active concentration,HepG2-TP53BP1-CLTA,1 µM
same,lowest phenotypically active concentration,WPMY1-CANX-COX4,3 µM
same,lowest phenotypically active concentration,WPMY1-TP53BP1-CLTA,9 µM
same,lowest phenotypically active concentration,WPMY1-TUBA1B-RELA,9 µM
CCc1c(C(=O)Nc2cc(S(=O)(=O)N(CC)CC)ccc2O)[nH]c(C)c1C(C)=O,lowest phenotypically active concentration,HepG2-ACTB-RAB5A,9 µM
COCCCOc1ccnc(CS(=O)c2nc3ccccc3[nH]2)c1C (centres undefined) [rabeprazole],lowest phenotypically active concentration,HepG2-ACTB-RAB5A,9 µM
CC(C)(C)c1ccc(C(=O)Nc2cn3cc(-n4ccnc4)ccc3n2)cc1,lowest phenotypically active concentration,HepG2-ACTB-RAB5A,3 µM
COc1ccc(S(=O)(=O)ON=C2C=C(C)C(=O)C(C)=C2)cc1,lowest phenotypically active concentration,A549-GM130-SQSTM1,9 µM
same,lowest phenotypically active concentration,A549-TUBA1B-RELA,9 µM
same,lowest phenotypically active concentration,WPMY1-TUBA1B-RELA,9 µM
O=C(O)[C@H]1CCCC[C@H]1C(=O)N1CCc2ccccc2[C@H]1CN1C(=O)c2ccccc2C1=O,lowest phenotypically active concentration,HepG2-ACTB-RAB5A,9 µM
O=c1cc(-c2ccc(O)cc2)oc2cc(O)cc(O)c12 [Apigenin],lowest phenotypically active concentration,HepG2-TP53BP1-CLTA,9 µM
same,lowest phenotypically active concentration,WPMY1-TP53BP1-CLTA,3 µM
same,lowest phenotypically active concentration,WPMY1-TUBA1B-RELA,9 µM
CCOC(=O)c1ccc(N2NC(=O)/C(=C/c3ccc([N+](=O)[O-])o3)C2=O)cc1,lowest phenotypically active concentration,WPMY1-CANX-COX4,9 µM
Nc1ncnc2c1c(COc1cccc(Cl)c1)nn2C1CCOCC1,lowest phenotypically active concentration,HepG2-TP53BP1-CLTA,9 µM
NCCCCNS(=O)(=O)c1ccc2c(Cl)cccc2c1 [W-13 hydrochloride],lowest phenotypically active concentration,WPMY1-CANX-COX4,9 µM
same,lowest phenotypically active concentration,WPMY1-TUBA1B-RELA,9 µM
CN/C(=C/[N+](=O)[O-])NCCSCc1csc(CN(C)C)n1 [nizatidine],lowest phenotypically active concentration,HepG2-TP53BP1-CLTA,1 µM
C#CCN[C@@H]1CCc2ccccc21 [rasagiline],lowest phenotypically active concentration,HepG2-TP53BP1-CLTA,9 µM
same,lowest phenotypically active concentration,WPMY1-TP53BP1-CLTA,9 µM
O=C(Nc1ccccc1)N1CCC(Cc2cnc3ccccc3c2)CC1,lowest phenotypically active concentration,HepG2-TP53BP1-CLTA,9 µM
Oc1cc(O)cc(/C=C/c2ccc(O)c(O)c2)c1 [Piceatannol],lowest phenotypically active concentration,WPMY1-TUBA1B-RELA,9 µM
O=S(=O)(NCCCCCCc1ccccc1)c1cccc2c(Cl)cccc12,lowest phenotypically active concentration,WPMY1-CANX-COX4,≤ 0.3 µM
CCN1C(=O)NC(c2ccccc2)C1=O (centres undefined) [ethotoin],lowest phenotypically active concentration,WPMY1-CANX-COX4,3 µM
Cc1nc[nH]c1C1CCN(c2nc3cccc4c3n2CCC4=O)CC1,lowest phenotypically active concentration,HepG2-TP53BP1-CLTA,9 µM
CN(C)CCOC(c1ccccc1)c1ccccc1 [diphenhydramine],lowest phenotypically active concentration,WPMY1-CANX-COX4,9 µM
same,lowest phenotypically active concentration,WPMY1-TP53BP1-CLTA,9 µM
same,lowest phenotypically active concentration,WPMY1-TUBA1B-RELA,9 µM
NS(=O)(=O)C#Cc1ccccc1 [pifithrin-mu],lowest phenotypically active concentration,WPMY1-TUBA1B-RELA,9 µM
Cc1ccc(C(=O)Oc2ccc(C(O)CNC(C)(C)C)cc2OC(=O)c2ccc(C)cc2)cc1 (centres undefined) [bitolterol],lowest phenotypically active concentration,WPMY1-CANX-COX4,9 µM
Fc1ccc(Cl)cc1-c1nc(Nc2ccncc2)c2nccnc2n1,lowest phenotypically active concentration,WPMY1-TP53BP1-CLTA,9 µM
C=C[C@H]1CN2CC[C@H]1C[C@H]2[C@H](O)c1ccnc2ccc(OC)cc12 [Quinine dihydrochloride],lowest phenotypically active concentration,A549-ACTB-RAB5A,9 µM
same,lowest phenotypically active concentration,A549-GM130-SQSTM1,3 µM
NC(=O)c1sc2c([N+](=O)[O-])cc(C(F)(F)F)cc2[n+]1[O-] [Cyclapolin 9],lowest phenotypically active concentration,WPMY1-TUBA1B-RELA,9 µM
COc1ccc2c3c(c(=O)n(C)c2c1OC)C=CC(C)(C)O3 [Veprisine],lowest phenotypically active concentration,WPMY1-TP53BP1-CLTA,9 µM
CC(C)C(=O)Nc1ncc(-c2cc(C(F)F)nn2-c2c(Cl)cccc2Cl)s1,lowest phenotypically active concentration,A549-ACTB-RAB5A,≤ 0.3 µM
same,lowest phenotypically active concentration,HepG2-ACTB-RAB5A,3 µM
same,lowest phenotypically active concentration,WPMY1-CANX-COX4,3 µM
same,lowest phenotypically active concentration,WPMY1-TUBA1B-RELA,3 µM
O=S(c1ccccc1)c1ccc2nnnn2n1 (centres undefined),lowest phenotypically active concentration,A549-ACTB-RAB5A,9 µM
same,lowest phenotypically active concentration,WPMY1-CANX-COX4,9 µM
same,lowest phenotypically active concentration,WPMY1-TUBA1B-RELA,9 µM
COc1ccc(CCN(C)CCCC(C#N)(c2ccc(OC)c(OC)c2)C(C)C)cc1OC (centres undefined) [verapamil],lowest phenotypically active concentration,A549-ACTB-RAB5A,9 µM
same,lowest phenotypically active concentration,A549-GM130-SQSTM1,9 µM
same,lowest phenotypically active concentration,A549-TUBA1B-RELA,9 µM
O=C(O)/C(Cc1ccccc1[N+](=O)[O-])=N\Nc1nc(-c2ccc(Cl)c(Cl)c2)cs1,lowest phenotypically active concentration,WPMY1-TP53BP1-CLTA,9 µM
CS(=O)(=O)c1ccc(-c2nnc(/C=C/c3nnc(-c4ccc(C#N)cc4)o3)n2-c2ccccc2Cl)nc1,lowest phenotypically active concentration,WPMY1-TP53BP1-CLTA,9 µM
CN1C/C(=C/c2ccc(B(O)O)cc2)C(=O)/C(=C/c2ccc(B(O)O)cc2)C1,lowest phenotypically active concentration,A549-CANX-COX4,≤ 0.3 µM
same,lowest phenotypically active concentration,A549-TP53BP1-CLTA,≤ 0.3 µM
same,lowest phenotypically active concentration,HepG2-ACTB-RAB5A,≤ 0.3 µM
same,lowest phenotypically active concentration,HepG2-TP53BP1-CLTA,9 µM
same,lowest phenotypically active concentration,WPMY1-CANX-COX4,3 µM
same,lowest phenotypically active concentration,WPMY1-TP53BP1-CLTA,3 µM
same,lowest phenotypically active concentration,WPMY1-TUBA1B-RELA,3 µM
